From PubChem BioAssay
An excerpt weighted towards active compounds, which were near 4.7% of everything screened.
SKKanGAS inh = blocks kanamycin growth of S. pyogenes SKKanGAS strain | hit rate 1.3% among 300,000 | BacTiter-Glo, 6 h | inhibition, % at 7.5 µM | AID 1662;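 active means mean replicate score, as percent of positive control median, at least 50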;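 further: strain carries kanamycin resistance gene driven by streptokinase promoter and grows in 40 µg/ml kanamycin; loss of luminescence reflects streptokinase promoter inhibition or plain growth inhibition; 0% = median of DMSO wells and 100% = positive control at its reference dose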
Calb FLC = affects C. albicans growth with fluconazole; C. albicans CaCi-2 (fluconazole-resistant clinical isolate) + fluconazole, Alamar Blue growth, 48 h; growth inhibition, % (test concentration not listed); hit rate 0.57% among 300,000; AID 1979;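 active means growth inhibition above about 58% in most replicates, limit read from the data, passing the limit was not always enough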;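 further: all wells also contain fluconazole at 8 µg/ml as a sub-toxic cotreatment; 0% = median of DMSO wells and 100% = median of geldanamycin control wells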
TIM10 inh = growth inhibitors of TIM10 yeast strain | S. cerevisiae TIM10 strain growth, BacTiter-Glo luminescence, 24 h | inhibition, % at 10 µM | hit rate 1.4% among 330,000 | AID 463195;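 active means inhibition of 40% or more at the single tested concentration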;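 further: wild-type TIM10 isogenic control strain grown at permissive 25 °C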
PfHsp90 set2 = reduces growth (ATP signal) of yeast expressing P. falciparum Hsp90 | S. cerevisiae expressing PfHsp90, BacTiter-Glo ATP, 48 h; yeast lacking PDR1 and PDR3 efflux regulators | inhibition, % at 9.4 µM | AID 504621 | hit rate 0.32% among 310,000;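 active means every replicate shows inhibition above about 80%, whatever the replicate mean, limit read from the data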;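 further: 0% = DMSO neutral controls and 100% = 20 µM radicicol positive controls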
tim10-1 inh = growth inhibitors of tim10-1 mutant yeast; inhibition, % at 20 µM; hit rate 2.2% among 330,000; S. cerevisiae tim10-1 ts strain growth, BacTiter-Glo, 24 h;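 active means inhibition of at least 40%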;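 further: mutant grown at 25 °C; 0% = DMSO wells with yeast and 100% = wells holding no yeast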
tim23-1 inh = inhibits growth of tim23-1 mutant yeast; S. cerevisiae tim23-1 growth, BacTiter-Glo luminescence, 24 h; inhibition, % at 20 µM; hit rate 1.3% among 330,000; AID 463212;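 active means growth inhibition of the mutant yeast at or above 50%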;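 further: temperature-sensitive mutant grown at 25 °C; plate controls were DMSO-treated mutant yeast for no effect and medium wells lacking yeast for full effect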
tim10-1 confirm = tim10-1 yeast growth inhibition, confirmed; shares compounds with tim10-1 inh; S. cerevisiae tim10-1 ts strain growth, BacTiter-Glo, 24 h; inhibition, % at 20 µM; hit rate 56% among 7,400;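 active means inhibition of yeast growth at or above a set limit in either of two repeat tests at 20 µM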;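 further: tim10-1 mutant grown at permissive 25 °C to find synthetic lethal compounds; 0% = DMSO yeast wells and 100% = medium wells without yeast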
An asterisk follows results filed as active; ? = inconclusive; . = not tested or not shown.

SMILES | SKKanGAS inh | Calb FLC | TIM10 inh | PfHsp90 set2 | tim10-1 inh | tim23-1 inh | tim10-1 confirm
CCCn1c(C)nc2c(c1=O)c1nc3ccccc3nc1n2CCC1=CCCCC1 | 11 | ? | 7 | . | 49* | 39 | -2
CCOC(=O)CSc1cc(C)c(C#N)c2nc3ccccc3n12 | 0 | 14 | -3 | 14 | 41* | 28 | 26
Cc1onc(-c2ccccc2)c1C(=O)Nc1nnc(-c2ccncc2)s1 | 14 | 55 | 24 | . | 44* | 31 | 39*
Cc1cccc(N2C(=O)C(O)=C(C(=O)c3cccs3)C2c2ccccc2)n1 (stereo not given) | 5 | 60 | -3 | 0 | -3 | -7 | .
CS(=O)(=O)c1cccc(-c2nnc(NC(=O)c3ccc4ncsc4c3)o2)c1 | 16 | -2 | -8 | . | -2 | -9 | .
CCc1c(C)nc2[nH]ncn2c1=O | . | . | . | 5 | . | . | .
CCc1ccc([C@@H]2CC=C(C(=O)O)[C@H](c3ccccc3F)N2S(=O)(=O)c2ccc(C)cc2)cc1 | . | . | -13 | -17 | 41* | -1 | 11
Cc1coc2c1C(=O)C(=O)c1c-2ccc2c(C)cccc12 | 73* | -10 | 9 | -112 | 51* | 19 | 8
COc1ccc(O)c(-c2cc(-c3ccccc3[N+](=O)[O-])[nH]n2)c1 | -3 | 11 | 35 | -12 | 21 | 36 | .
CCn1nc(C)c(NC(=O)c2cnn3c(C(F)F)cc(-c4ccccc4)nc23)c1C | -13 | 11 | 19 | -31 | 42* | 19 | 16
COc1ccc(S(=O)(=O)N2CCN(Cc3ccccc3)CC2)cc1 | -2 | ? | 12 | 11 | 48* | 41 | 31
CN(CCNC(=O)C1CCN(c2ncnc3c2nc2n3CCCCC2)CC1)Cc1ccccc1 | 5 | 2 | -14 | -5 | -1 | -14 | .
CCC(C)c1ccc2oc(-c3ccc(NC(=O)Cn4cnc5c(=O)n(C)c(=O)n(C)c54)cc3)nc2c1 (stereo not given) | 14 | 5 | 16 | . | 0 | 28 | .
COc1ccc(C(C#N)Nc2ccccc2)cc1 (stereo not given) | -15 | 3 | 4 | . | 8 | -7 | .
O=C(NCc1cnc2ccccn12)C1CCC(=O)N(Cc2ccccc2F)C1 (stereo not given) | -10 | 0 | -4 | 8 | 9 | -4 | .
CC(=O)c1sc(N/N=C2\CC3CCC2(C)C3(C)C)nc1C (stereo not given) | 12 | 1 | 26 | -6 | 43* | 30 | 23
CC1(C)Cc2noc(N)c2C(C)(C)N1OC(=O)c1ccccc1 | -4 | . | 24 | 10 | 9 | 14 | .
Cc1ccc(NC(=O)CCC(=O)N/N=C/c2ccccc2O)cc1 | 7 | 2 | 2 | 2 | -11 | 3 | .
CCOC(=O)Cc1csc(NS(=O)(=O)c2ccc([N+](=O)[O-])cc2)n1 | 11 | ? | -3 | 1 | -1 | -4 | .
Clc1cccc(Cl)c1/C=N/Nc1c(Cl)cncc1Cl | 30 | 1 | 36 | 2 | 28 | -5 | .
CCOc1cc(C2C3=C(CC(C)(C)CC3=O)Nc3n[nH]c(C)c32)ccc1O (stereo not given) | -5 | 55 | 3 | -25 | 1 | -8 | .
O=C(CS(=O)(=O)c1ccccc1)c1cc2ccccc2oc1=O | -5 | ? | 17 | -5 | 42* | 50 | 1
C[C@@]12C(=O)Nc3ccc(Br)cc3C(=O)N1[C@H]1c3cc(Cl)ccc3OC[C@@H]1[C@@H]2c1ccccc1 | . | . | 27 | -137 | 28 | 37 | .
CC(C)(C)n1nnnc1C(c1cccs1)N1CCCc2ccccc21 (stereo not given) | 0 | 6 | 27 | -21 | 43* | 48 | 38*
CC(C)c1ccc(NC2=CC(=O)CC(C)(C)C2)cc1 | -2 | -1 | 17 | -18 | 41* | 38 | 15
SMILES | SKKanGAS inh | Calb FLC | TIM10 inh | PfHsp90 set2 | tim10-1 inh | tim23-1 inh | tim10-1 confirm
Cc1ccc(/C=N/NC(=O)NC2CCCCC2)o1 | -1 | -22 | 25 | 9 | 14 | 14 | .
CCOc1ccc(N2C=Nc3ccc(OCC)cc3C2)cc1 | -7 | 3 | -1 | 26 | 42* | 33 | 25
Cn1c(=O)c2cn3ncccc3c2n(C)c1=O | 6 | 12 | . | . | . | . | .
Cc1ccc(N=Nc2c(O)n(CN3CCOCC3)c3ccccc23)cc1 | 1 | -11 | 30 | . | 44* | 13 | 32*
CCOC(=O)CN(C(=O)CNC(=O)c1ccco1)C(C(=O)NC1CCCCC1)c1cccnc1 (stereo not given) | 1 | -2 | 1 | 26 | -3 | 1 | .
O=C(COC(=O)c1ccccc1[N+](=O)[O-])Nc1nnc(-c2ccccc2)o1 | 0 | 7 | 1 | . | 6 | 13 | .
CC(=O)c1ccc(Sc2nnnn2-c2ccccc2)c([N+](=O)[O-])c1 | -4 | 42 | 17 | -10 | 46* | 46 | 31
NC(=O)CC(NC(=O)Cc1cccc2ccccc12)c1ccc(N2CCN(c3ccccn3)CC2)c([N+](=O)[O-])c1 (stereo not given) | 2 | 0 | -15 | 8 | -6 | -6 | .
CCOc1ncccc1C(=O)OCC(=O)N(CC)c1ccccc1 | -2 | -4 | -1 | . | 15 | 13 | .
COc1ccc(CN(C2CCCC2)S(=O)(=O)c2ccc(-n3cnnn3)cc2)cc1 | 5 | 4 | 34 | -17 | 40* | 34 | 35*
CCN1C(=O)CC(N2CCC(Nc3ccc(F)cc3)CC2)C1=O (stereo not given) | 4 | 7 | 0 | 14 | 6 | -5 | .
Cc1ccc(S(=O)(=O)N2CCCC2)cc1C(=O)NCCOc1ccccc1 | . | . | 0 | . | 7 | 2 | .
C/C(=N\NC(=S)Nc1ccc(C)cc1)c1cccc(N)c1 | 8 | 43 | 36 | -19 | 42* | 1 | 21
COc1ccc(-n2c(C)cc(C(=O)COC(=O)Cn3cnc4ccccc43)c2C)cc1 | 6 | -24 | 28 | -13 | 53* | 35 | 28
COc1ccc(-c2nnc3sc(-c4ccccn4)nn23)cc1 | -3 | -24 | -8 | . | 44* | 30 | 21
CC(C)c1cc2c(c(O)c1O)[C@@]13CCCC(C)(C)C1CC2OC3=O (stereo not given in full) | 15 | 0 | 13 | 22 | 43* | 28 | 35*
CCOC(=O)NC1(NC2CCCCC2)Oc2ccccc2O1 | -7 | 1 | 37 | -3 | 40* | 46 | 28
C=CCn1c(SCc2cc(=O)n3ccsc3n2)nc2scc(C3CC3)c2c1=O | 9 | ? | 13 | 44 | 39 | 31 | .
COc1ccc(C)cc1NC(=O)CSc1ccc(-c2ccco2)nn1 | -5 | 5 | 17 | 32 | 34 | 40 | .
Cc1cccc(NC(=O)N2CCCc3ccccc32)c1C | 4 | -6 | 5 | -9 | 10 | 14 | .
